# Measurements as given in PubChem BioAssay AID2685 (National Center for Advancing Translational Sciences (NCATS), 2010).
# Hit rate of the full screen: of about 320,000 compounds, about 2,100 (0.66%) were called active. Roughly 53% stayed inconclusive and do not appear here. Calls follow the shape of the dose curve; as a rule, active = well fitted inhibition curve with a large enough effect in the signal ratio, with a control signal flat (not every such curve was filed as active); inconclusive = small, poorly fitted or top-dose-only effect, or effect the other way, or a change in a side signal; inactive = flat fitted curve, though single readings scatter; the % refers to the signal ratio. Shown is part of a subset that was picked to be rich in actives.
# Experiment: qHTS Assay for Lipid Storage Modulators in Drosophila S3 Cells;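 as to cell number change: cells counted by Cell Tracker Red CMTPX staining in the red channel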; as to lipid storage change, negative = inhibition: % is scaled to controls: 0 for no effect and ±100 for the full control effect
# Conditions: BODIPY lipid droplet fluorescence, 18-24 h, cells fed with added oleic acid; cell number change: measured here: cell count max response; series mostly up to 46.1 µM; lipid storage change, negative = inhibition: at the top concentration
# Outline: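 Drosophila S3 cells got compounds at several concentrations plus oleic acid (400 uM solution). Laser-scanning cytometry with 488 nm excitation read lipid droplets at 500-530 nm and cells at 575-640 nm. Percent activity was relative to 20 uM Triacsin C.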
# Potency is read from the fitted curve at half-maximal effect.
SMILES,"lipid storage change, negative = inhibition",cell number change [%],Potency,outcome
CC1(C)C([N+](=O)[O-])C(c2ccc(F)cc2)NC(c2ccc(F)cc2)C1[N+](=O)[O-] (centres undefined),–,2.48,–,inactive
O=C(C1CSC2(c3ccc(F)cc3)CCC(=O)N12)N1CCCCCC1 (centres undefined),–,-5.6,18.4 µM (active),–
CN(C)c1ccc(/C=C/C(=O)c2cc(Cl)ccc2O)cc1,–,-22.6,4.11 µM (active),–
CCOC(=O)C1=C(CS(=O)(=O)c2ccc(Cl)cc2)NC(=O)NC1c1ccc(O)c(OC)c1 (centres undefined),-8.07% (inactive),23,–,–
CCCCOc1ccc(C(O)(CCN2CCOCC2)c2ccccc2)cc1 (centres undefined),-10.2% (inactive),-14.2,–,–
CCOCCCNC(=O)c1oc2ccc(S(=O)(=O)N3CCOCC3)cc2c1C,–,–,18.4 µM (active),–
O=C(Oc1ccc(N(C(=O)c2ccncc2)S(=O)(=O)c2ccc(F)cc2)cc1)c1ccncc1,–,–,–,inactive
COc1cc(C(=O)NCCOc2cc(C)cc(C)c2)cc(OC)c1OC,0.714% (inactive),3,–,–
CN(C)C(=O)C(NC(=O)c1ccccc1)=C(Cl)Cl,–,–,–,inactive
CCn1c(=O)c(=O)[nH]c2c(=O)oc3ccc(S(=O)(=O)Nc4ccc(OC)cc4)cc3c21,–,1.26,4.61 µM (active),–
O=C(COC(=O)COc1ccc(Nc2ccccc2)cc1)NCc1ccco1,-4.12% (inactive),8.25,–,–
Cc1ccc(NC2CCCN(C(=O)CN3C(=O)c4ccccc4C3=O)C2)cc1C (centres undefined),–,5.05,–,inactive
COc1ccc(Cl)cc1C(=O)Nc1ccccc1N1CCCCC1,24.2% (inactive),5.02,–,–
Cc1cccc(N(C)S(=O)(=O)c2cc3c(cc2C)n(C)c(=O)c(=O)n3C)c1,–,-12.7,13 µM (active),–
COc1ccc(C(=O)NNC(=O)CCCCC(=O)NNC(=O)c2ccc(OC)cc2)cc1,–,-8.93,–,inactive
CCN(CC)CC(=O)N1c2ccccc2Oc2c(c(=O)n(C)c(=O)n2C)C1c1cccc([N+](=O)[O-])c1 (centres undefined),9.31% (inactive),16,–,–
CC(C)N1CC2=C(OC(N)=C(C#N)C2c2cccnc2)/C(=C/c2cccnc2)C1 (centres undefined),11.8% (inactive),-0.305,–,–
COc1cccc2c1cc1c(=O)n(CC(=O)NC3CCCCC3)nc(C)n12,7.54% (inactive),-12.9,–,–
CCOCCOc1cccc(C(=O)NC(C)c2ccc3ccccc3c2)c1 (centres undefined),–,-6.8,13 µM (active),–
COc1ccc(/C=C/C(=O)NCCc2nc3ccccc3[nH]2)cc1,-0.312% (inactive),-8.48,–,–
COc1ccc(-n2c(=O)c(CCC(=O)N3CCN(c4ccccc4O)CC3)nc3ccccc32)cc1,-27.2% (inactive),-25.6,–,–
COc1ccccc1CN1CC(C(=O)N(CCO)Cc2cccs2)CCC1=O (centres undefined),8.22% (inactive),1.74,–,–
Cc1nc(NS(=O)(=O)c2ccccc2)sc1NC(=O)Nc1ccc(Cl)cc1,7.91% (inactive),3.01,–,–

SMILES,"lipid storage change, negative = inhibition",cell number change [%],Potency,outcome
CC(=O)c1cc(-c2ccccc2)n(CC(=O)NC2CCCC2)c1C,-17.9% (inactive),-1.74,–,–
Cc1[nH]n(-c2ccccc2)c(=O)c1N=Nc1ccc2c(c1)OCO2,-19.5% (inactive),-5.87,–,–
CC(C(=O)NC(C)(C)C)N(Cc1cccs1)C(=O)CCN1CCc2ccccc21 (centres undefined),6.26% (inactive),1.12,–,–
CCOC(=O)N1CCN(C(=O)c2oc3ccc(S(=O)(=O)N4CCCCC4)cc3c2C)CC1,14% (inactive),–,–,–
CN(CC(=O)Nc1cccc(F)c1)C(=O)c1cc(=O)[nH]c2ccccc12,-3.39% (inactive),6.52,–,–
Cc1nc([N+](=O)[O-])c(SCC(N)=O)n1Cc1ccccc1,-0.96% (inactive),11.1,–,–
CCC(C)[C@@H](N)C(=O)N/N=C/c1cccc2nccnc12 (some centres undefined),-5.79% (inactive),-7.62,–,–
Cc1cc(C)n2c(SCc3c(C)noc3C)nnc2n1,3.32% (inactive),2.46,–,–
COc1ccc(Nc2c3c(nc4ccccc24)CCC3)cc1,5.42% (inactive),21.3,–,–
COc1ccc2c(c1)C1=NN(/C(C)=C\C(C)=O)C(c3ccccc3)C1CC2 (centres undefined),-2.18% (inactive),-20.1,–,–
COc1ccc(C(=O)NCc2nnc(SCC(=O)Nc3cccc(C(F)(F)F)c3)o2)cc1OC,-16.5% (inactive),0.944,–,–
CC(Sc1ccc2ccccc2c1)C(=O)NC(N)=O (centres undefined),-6.27% (inactive),22.5,–,–
O=C(C#Cc1ccccc1)Nc1cccc(F)c1,–,-19.6,1.16 µM (active),–
Cc1ccc(S(=O)(=O)c2cc3c(=O)n4cccc(C)c4nc3n(CC3CCCO3)c2=N)cc1C (centres undefined),13.5% (inactive),7.15,–,–
COc1ccc(OC)c(NC(=O)c2cc(-c3c(C)cc(C)cc3O)n[nH]2)c1,–,13.7,0.206 µM (active),–
Cc1nc(NC2=NCN(CCCN3CCOCC3)CN2)nc2c(C)cccc12,–,–,–,inactive
COc1ccc(N2C(=O)CC(Sc3nc(C)cc(C)n3)C2=O)cc1OC (centres undefined),–,22,–,inactive
COc1ccc(C)cc1NC(=O)C1CCCN(S(=O)(=O)c2cccc3nonc23)C1 (centres undefined),18.1% (inactive),–,–,–
Cc1ccc(S(=O)(=O)CCC(=O)OCc2ccc(Cl)cc2)cc1,8.22% (inactive),-1.83,–,–
O=C(Nc1ccccc1N1CCCCC1)c1ccc(-c2ccc(Cl)cc2)o1,–,1.36,14.6 µM (active),–
COc1ccc(-c2csc3ncn(-c4cccc(C)c4)c(=O)c23)cc1OC,9.43% (inactive),14.7,–,–
COc1cc(NC(=O)C2=CC(c3ccc(C)cc3)=NS(=O)(=O)N2C)cc(OC)c1OC,–,-6.34,1.46 µM (active),–
